# Assay results taken from paper PMC7862700, “An all-to-all approach to the identification of sequence-specific readers for epigenetic DNA modifications on cytosine”.
# Tests used:
# Assay in all cases: DAPPL (digital affinity profiling via proximity ligation, sequencing); 10 mM Tris-HCl pH 7.5, 50 mM NaCl, 1 mM DTT, 4% glycerol, room temperature, 30 min; GST-TFs on glutathione beads, 16-mer random dsDNA library, 0.1% formaldehyde crosslink after washing; high values mean tight binding
# [1] = target: T1, FEV (Homo sapiens, UniProt Q99581 1-238); settings: protein: recombinant; tags: N-terminal GST; dsDNA, one strand shown
# T1 sequence: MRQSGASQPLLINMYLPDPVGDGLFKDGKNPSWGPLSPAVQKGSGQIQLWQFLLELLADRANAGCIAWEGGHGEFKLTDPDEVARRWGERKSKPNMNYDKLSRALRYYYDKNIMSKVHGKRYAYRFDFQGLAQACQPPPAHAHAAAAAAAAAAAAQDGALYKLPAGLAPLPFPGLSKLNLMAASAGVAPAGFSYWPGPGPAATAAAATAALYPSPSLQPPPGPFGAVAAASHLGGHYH
# Method in brief: (§1)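 The binding signal reported is, for every hexamer, its read frequency for a factor over its read frequency for the tag-only sample. Reads came from pools of yeast-expressed, GST-fused human transcription factors on glutathione beads, barcoded with DNA and mixed with that sample, which were incubated with 200 nmole of a random double-stranded 16-mer DNA library in Tris/NaCl/DTT/glycerol buffer at room temperature for 30 min. After washing, the pools were crosslinked with 0.1% formaldehyde, proximity-ligated with BsaI/T4 ligase for 1 h at 37 °C, PCR-amplified and sequenced on an Illumina NextSeq500.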
# [2] = target: ETV5 (Homo sapiens, UniProt P41161 1-510); settings: protein: recombinant; tags: N-terminal GST; dsDNA, one strand shown
# Method in brief: as §1
# [3] = target: HSF1 (Homo sapiens, UniProt Q00613 1-529); settings: protein: recombinant; tags: N-terminal GST; chain copies: 3; dsDNA, one strand shown
# Method in brief: as §1
# [4] = target: T2, SPIC (Homo sapiens, UniProt Q8N5J4 1-248); settings: protein: recombinant; tags: N-terminal GST; dsDNA, one strand shown
# T2 sequence: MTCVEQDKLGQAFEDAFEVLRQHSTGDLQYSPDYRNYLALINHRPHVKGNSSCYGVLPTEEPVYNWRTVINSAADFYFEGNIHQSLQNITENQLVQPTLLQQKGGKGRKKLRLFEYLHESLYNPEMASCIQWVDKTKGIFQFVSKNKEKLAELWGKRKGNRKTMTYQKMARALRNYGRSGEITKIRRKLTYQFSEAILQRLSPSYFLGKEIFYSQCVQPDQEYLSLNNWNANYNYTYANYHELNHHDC
# Method in brief: as §1
# [5] = target: ELF4 (Homo sapiens, UniProt Q99607 1-663); settings: protein: recombinant; tags: N-terminal GST; dsDNA, one strand shown
# Method in brief: as §1
# [6] = target: T3, ELK4 (Homo sapiens, UniProt P28324-2 1-405); settings: protein: recombinant; tags: N-terminal GST; dsDNA, one strand shown
# T3 sequence: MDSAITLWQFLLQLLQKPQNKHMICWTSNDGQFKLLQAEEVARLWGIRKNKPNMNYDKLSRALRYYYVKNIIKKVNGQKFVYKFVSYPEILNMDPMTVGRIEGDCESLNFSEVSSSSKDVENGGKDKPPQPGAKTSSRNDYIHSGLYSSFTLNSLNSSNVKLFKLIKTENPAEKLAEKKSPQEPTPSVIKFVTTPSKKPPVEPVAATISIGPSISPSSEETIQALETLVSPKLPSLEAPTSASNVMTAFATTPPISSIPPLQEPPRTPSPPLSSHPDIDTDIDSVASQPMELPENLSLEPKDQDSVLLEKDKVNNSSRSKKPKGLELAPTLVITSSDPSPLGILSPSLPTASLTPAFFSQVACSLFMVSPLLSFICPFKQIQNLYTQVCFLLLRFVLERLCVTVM
# Method in brief: as §1
# [7] = target: T4, ETV2 (Homo sapiens, UniProt O00321 1-342); settings: protein: recombinant; tags: N-terminal GST; dsDNA, one strand shown
# T4 sequence: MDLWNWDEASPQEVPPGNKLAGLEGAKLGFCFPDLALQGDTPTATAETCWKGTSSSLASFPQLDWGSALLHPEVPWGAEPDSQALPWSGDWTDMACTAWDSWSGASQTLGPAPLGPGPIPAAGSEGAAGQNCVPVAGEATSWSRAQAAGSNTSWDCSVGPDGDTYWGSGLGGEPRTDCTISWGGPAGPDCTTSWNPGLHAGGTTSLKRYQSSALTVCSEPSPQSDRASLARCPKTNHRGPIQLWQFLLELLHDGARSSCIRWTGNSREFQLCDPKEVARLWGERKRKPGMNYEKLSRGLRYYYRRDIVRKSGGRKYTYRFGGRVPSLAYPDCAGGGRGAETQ
# Method in brief: as §1
# [8] = target: T5, ELF3 (Homo sapiens, UniProt P78545 1-371); settings: protein: recombinant; tags: N-terminal GST; dsDNA, one strand shown
# T5 sequence: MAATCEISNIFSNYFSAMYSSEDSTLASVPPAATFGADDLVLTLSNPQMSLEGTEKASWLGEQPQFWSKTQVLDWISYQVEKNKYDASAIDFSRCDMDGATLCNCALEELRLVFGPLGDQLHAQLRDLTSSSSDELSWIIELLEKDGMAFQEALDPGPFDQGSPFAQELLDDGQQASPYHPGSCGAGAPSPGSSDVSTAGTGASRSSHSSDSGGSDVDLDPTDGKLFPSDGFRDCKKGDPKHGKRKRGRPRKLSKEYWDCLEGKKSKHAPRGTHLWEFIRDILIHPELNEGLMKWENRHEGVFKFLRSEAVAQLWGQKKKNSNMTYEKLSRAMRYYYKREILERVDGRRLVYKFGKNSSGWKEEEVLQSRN
# Method in brief: as §1
# [9] = target: CRX (Homo sapiens, UniProt O43186 1-299); settings: protein: recombinant; tags: N-terminal GST; dsDNA, one strand shown
# Method in brief: as §1
# [10] = target: ETV1 (Homo sapiens, UniProt P50549 1-477); settings: protein: recombinant; tags: N-terminal GST; dsDNA, one strand shown
# Method in brief: as §1
# [11] = target: T6, ERF (Homo sapiens, UniProt P50548 1-548); settings: protein: recombinant; tags: N-terminal GST; dsDNA, one strand shown
# T6 sequence: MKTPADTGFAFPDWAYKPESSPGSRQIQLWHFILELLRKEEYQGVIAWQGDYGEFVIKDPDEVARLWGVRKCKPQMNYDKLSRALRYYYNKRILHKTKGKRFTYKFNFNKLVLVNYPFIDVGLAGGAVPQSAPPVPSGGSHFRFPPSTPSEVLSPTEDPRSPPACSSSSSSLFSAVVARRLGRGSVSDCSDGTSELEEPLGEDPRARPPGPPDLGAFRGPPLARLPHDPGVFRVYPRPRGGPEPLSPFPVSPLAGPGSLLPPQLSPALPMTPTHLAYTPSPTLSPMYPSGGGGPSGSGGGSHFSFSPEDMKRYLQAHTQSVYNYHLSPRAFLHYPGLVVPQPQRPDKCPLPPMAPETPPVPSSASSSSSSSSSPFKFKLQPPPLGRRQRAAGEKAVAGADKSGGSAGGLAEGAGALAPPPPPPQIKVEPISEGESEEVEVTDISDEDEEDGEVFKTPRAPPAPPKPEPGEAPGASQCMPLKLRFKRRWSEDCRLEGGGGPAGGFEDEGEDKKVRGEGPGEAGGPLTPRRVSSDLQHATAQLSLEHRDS
# Method in brief: as §1
# [12] = target: T7, ETV3L (Homo sapiens, UniProt Q6ZN32 1-361); settings: protein: recombinant; tags: N-terminal GST; dsDNA, one strand shown
# T7 sequence: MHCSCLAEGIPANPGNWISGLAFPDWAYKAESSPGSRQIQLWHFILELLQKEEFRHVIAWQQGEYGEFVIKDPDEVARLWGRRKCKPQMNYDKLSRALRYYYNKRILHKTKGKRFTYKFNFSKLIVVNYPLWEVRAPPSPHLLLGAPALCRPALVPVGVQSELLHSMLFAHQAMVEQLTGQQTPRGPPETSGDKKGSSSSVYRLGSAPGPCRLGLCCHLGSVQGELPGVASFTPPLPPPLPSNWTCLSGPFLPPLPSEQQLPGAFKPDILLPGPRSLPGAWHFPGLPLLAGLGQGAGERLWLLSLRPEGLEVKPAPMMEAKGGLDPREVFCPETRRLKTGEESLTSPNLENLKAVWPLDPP
# Method in brief: as §1
# [13] = target: T8, ETS2 (Homo sapiens, UniProt P15036 1-469); settings: protein: recombinant; tags: N-terminal GST; dsDNA, one strand shown
# T8 sequence: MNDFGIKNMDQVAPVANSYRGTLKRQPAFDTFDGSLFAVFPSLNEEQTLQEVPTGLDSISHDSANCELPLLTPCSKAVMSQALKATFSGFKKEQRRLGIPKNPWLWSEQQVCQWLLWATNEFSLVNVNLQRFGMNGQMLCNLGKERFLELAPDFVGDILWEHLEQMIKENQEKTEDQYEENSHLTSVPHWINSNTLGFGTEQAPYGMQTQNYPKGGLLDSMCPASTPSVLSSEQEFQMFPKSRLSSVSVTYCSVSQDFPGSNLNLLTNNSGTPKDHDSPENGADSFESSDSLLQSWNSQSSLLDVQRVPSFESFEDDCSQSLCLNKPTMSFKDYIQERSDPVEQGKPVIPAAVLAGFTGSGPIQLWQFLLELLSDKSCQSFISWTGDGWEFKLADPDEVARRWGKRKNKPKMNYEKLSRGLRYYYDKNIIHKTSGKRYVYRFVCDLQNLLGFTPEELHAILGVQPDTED
# Method in brief: as §1
# [14] = target: T9, SPDEF (Homo sapiens, UniProt O95238 1-335); settings: protein: recombinant; tags: N-terminal GST; dsDNA, one strand shown
# T9 sequence: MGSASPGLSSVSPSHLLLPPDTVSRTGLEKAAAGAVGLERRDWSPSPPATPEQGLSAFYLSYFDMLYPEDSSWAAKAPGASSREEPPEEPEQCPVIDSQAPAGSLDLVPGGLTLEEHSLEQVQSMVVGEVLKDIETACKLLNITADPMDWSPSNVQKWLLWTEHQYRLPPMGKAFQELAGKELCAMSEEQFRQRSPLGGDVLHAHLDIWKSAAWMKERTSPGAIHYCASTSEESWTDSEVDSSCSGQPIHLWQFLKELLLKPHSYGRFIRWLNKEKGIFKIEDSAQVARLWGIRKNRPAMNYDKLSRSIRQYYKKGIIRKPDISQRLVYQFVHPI
# Method in brief: as §1
# [15] = target: T10, ETV7 (Homo sapiens, UniProt Q9Y603 1-341); settings: protein: recombinant; tags: N-terminal GST; dsDNA, one strand shown
# T10 sequence: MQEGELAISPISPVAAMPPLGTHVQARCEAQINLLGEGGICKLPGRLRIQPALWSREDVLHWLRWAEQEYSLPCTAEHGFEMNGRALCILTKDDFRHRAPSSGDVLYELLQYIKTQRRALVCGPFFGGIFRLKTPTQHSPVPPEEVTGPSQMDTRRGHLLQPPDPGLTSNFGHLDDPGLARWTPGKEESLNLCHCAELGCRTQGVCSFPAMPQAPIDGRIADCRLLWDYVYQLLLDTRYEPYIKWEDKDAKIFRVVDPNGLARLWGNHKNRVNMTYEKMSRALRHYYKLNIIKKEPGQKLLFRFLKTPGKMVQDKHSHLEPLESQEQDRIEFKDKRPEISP
# Method in brief: as §1
# [16] = target: T11, ELF5 (Homo sapiens, UniProt Q9UKW6-2 1-255); settings: protein: recombinant; tags: N-terminal GST; dsDNA, one strand shown
# T11 sequence: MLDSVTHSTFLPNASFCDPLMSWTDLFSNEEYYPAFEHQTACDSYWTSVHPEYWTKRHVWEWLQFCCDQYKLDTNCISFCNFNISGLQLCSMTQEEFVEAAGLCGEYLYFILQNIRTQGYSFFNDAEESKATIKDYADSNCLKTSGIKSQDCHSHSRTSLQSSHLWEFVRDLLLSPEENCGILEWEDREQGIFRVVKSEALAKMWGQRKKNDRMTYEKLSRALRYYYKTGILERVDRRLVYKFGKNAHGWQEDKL
# Method in brief: as §1
# [17] = target: T12, ETV3 (Homo sapiens, UniProt P41162-2 1-143); settings: protein: recombinant; tags: N-terminal GST; dsDNA, one strand shown
# T12 sequence: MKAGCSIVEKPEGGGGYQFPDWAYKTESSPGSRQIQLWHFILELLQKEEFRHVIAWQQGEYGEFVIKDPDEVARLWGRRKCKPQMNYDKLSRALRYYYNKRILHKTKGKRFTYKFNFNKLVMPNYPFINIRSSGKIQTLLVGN
# Method in brief: as §1
# [18] = target: ETV6 (Homo sapiens, UniProt P41212 1-452); settings: protein: recombinant; tags: N-terminal GST; dsDNA, one strand shown
# Method in brief: as §1
# Sequence of ETV5 (P41161 whole entry): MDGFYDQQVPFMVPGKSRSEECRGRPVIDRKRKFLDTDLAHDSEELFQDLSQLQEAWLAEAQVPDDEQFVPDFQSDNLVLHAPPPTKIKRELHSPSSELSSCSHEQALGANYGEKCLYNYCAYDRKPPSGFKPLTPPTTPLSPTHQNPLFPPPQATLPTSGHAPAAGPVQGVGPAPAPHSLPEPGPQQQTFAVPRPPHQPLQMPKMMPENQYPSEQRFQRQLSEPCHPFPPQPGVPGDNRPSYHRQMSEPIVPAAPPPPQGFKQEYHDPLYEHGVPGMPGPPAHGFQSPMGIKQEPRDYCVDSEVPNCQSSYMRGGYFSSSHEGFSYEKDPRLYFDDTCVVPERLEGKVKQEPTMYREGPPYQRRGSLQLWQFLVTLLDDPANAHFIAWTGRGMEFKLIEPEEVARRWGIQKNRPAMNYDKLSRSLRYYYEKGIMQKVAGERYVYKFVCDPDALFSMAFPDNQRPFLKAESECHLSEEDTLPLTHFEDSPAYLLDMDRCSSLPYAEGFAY
# Sequence of ELF4 (Q99607 whole entry): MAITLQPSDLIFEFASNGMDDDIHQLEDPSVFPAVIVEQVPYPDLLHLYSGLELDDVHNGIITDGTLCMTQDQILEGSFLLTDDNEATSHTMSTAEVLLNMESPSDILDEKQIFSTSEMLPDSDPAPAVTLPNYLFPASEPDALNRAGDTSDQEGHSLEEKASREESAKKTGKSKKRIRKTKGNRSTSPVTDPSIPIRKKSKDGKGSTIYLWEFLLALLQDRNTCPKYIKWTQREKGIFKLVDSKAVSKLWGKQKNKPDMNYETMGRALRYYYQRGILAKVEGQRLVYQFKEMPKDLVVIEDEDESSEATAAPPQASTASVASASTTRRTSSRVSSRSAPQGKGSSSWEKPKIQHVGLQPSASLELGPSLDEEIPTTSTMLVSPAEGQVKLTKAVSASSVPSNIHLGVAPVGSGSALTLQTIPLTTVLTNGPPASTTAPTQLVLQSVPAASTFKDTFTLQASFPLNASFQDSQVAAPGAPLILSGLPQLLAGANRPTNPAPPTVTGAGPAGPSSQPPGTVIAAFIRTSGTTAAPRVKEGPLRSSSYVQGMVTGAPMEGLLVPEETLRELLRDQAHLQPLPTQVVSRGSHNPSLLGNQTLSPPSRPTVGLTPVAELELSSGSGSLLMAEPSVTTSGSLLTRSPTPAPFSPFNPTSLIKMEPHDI
# Sequence of ETV1 (P50549 whole entry): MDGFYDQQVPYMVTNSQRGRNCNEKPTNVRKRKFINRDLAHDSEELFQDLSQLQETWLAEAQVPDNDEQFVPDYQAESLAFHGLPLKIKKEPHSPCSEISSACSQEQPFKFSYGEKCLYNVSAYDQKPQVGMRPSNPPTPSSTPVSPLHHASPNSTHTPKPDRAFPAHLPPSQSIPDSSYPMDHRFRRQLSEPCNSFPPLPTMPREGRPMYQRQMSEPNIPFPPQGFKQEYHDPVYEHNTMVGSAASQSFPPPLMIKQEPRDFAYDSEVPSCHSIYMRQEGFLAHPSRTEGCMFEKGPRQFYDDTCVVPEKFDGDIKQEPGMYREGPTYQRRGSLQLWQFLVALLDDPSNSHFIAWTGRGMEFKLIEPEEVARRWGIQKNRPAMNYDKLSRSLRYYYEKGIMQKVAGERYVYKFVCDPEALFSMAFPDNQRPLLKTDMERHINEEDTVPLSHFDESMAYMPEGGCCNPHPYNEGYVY
# Sequence of HSF1 (Q00613 whole entry): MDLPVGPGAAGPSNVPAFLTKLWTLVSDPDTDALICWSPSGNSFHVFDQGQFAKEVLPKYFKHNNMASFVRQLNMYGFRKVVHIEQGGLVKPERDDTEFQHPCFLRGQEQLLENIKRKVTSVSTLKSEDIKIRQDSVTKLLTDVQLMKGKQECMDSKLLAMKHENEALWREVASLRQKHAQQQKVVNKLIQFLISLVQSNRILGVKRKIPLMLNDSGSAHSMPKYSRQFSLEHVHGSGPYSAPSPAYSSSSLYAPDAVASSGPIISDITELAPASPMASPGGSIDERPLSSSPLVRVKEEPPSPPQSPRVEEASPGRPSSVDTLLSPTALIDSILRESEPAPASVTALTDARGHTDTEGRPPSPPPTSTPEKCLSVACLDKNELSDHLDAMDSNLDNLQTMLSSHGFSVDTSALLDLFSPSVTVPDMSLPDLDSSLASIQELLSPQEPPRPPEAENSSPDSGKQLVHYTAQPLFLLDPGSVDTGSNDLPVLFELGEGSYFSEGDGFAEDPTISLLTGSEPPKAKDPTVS
# Sequence of CRX (O43186 whole entry): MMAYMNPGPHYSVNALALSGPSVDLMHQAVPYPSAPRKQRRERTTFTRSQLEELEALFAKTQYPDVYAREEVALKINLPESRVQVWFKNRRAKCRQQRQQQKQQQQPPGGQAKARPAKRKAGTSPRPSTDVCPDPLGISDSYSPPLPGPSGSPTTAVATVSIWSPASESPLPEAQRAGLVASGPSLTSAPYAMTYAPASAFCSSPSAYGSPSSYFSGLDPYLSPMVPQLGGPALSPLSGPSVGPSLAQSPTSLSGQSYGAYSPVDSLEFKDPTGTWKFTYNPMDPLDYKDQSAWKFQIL
# Sequence of ETV6 (P41212 whole entry): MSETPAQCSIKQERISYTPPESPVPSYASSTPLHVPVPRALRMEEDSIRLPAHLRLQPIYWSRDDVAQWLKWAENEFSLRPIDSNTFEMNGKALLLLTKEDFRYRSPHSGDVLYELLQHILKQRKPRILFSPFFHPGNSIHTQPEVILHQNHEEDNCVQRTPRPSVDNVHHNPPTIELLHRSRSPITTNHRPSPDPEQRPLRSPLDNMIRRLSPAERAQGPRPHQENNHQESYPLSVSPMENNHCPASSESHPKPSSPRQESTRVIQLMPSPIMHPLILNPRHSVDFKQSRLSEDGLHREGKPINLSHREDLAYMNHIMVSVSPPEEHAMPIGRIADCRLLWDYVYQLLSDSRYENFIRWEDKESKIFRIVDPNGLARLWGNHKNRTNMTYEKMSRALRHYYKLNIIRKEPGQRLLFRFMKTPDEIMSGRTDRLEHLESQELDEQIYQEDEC
sequence,measurement,setting,value
CAATTC,binding signal,[1],"1.24 fold enrichment (6-mer frequency, TF over GST control)"
same,binding signal,[2],"1.37 fold enrichment (6-mer frequency, TF over GST control)"
same,binding signal,[3],"1.19 fold enrichment (6-mer frequency, TF over GST control)"
same,binding signal,[4],"1.16 fold enrichment (6-mer frequency, TF over GST control)"
same,binding signal,[5],"1.31 fold enrichment (6-mer frequency, TF over GST control)"
same,binding signal,[6],"1.25 fold enrichment (6-mer frequency, TF over GST control)"
same,binding signal,[7],"1.39 fold enrichment (6-mer frequency, TF over GST control)"
same,binding signal,[8],"1.34 fold enrichment (6-mer frequency, TF over GST control)"
same,binding signal,[9],"1.07 fold enrichment (6-mer frequency, TF over GST control)"
same,binding signal,[10],"1.21 fold enrichment (6-mer frequency, TF over GST control)"
same,binding signal,[11],"1.26 fold enrichment (6-mer frequency, TF over GST control)"
same,binding signal,[12],"1.27 fold enrichment (6-mer frequency, TF over GST control)"
same,binding signal,[13],"1.24 fold enrichment (6-mer frequency, TF over GST control)"
same,binding signal,[14],"1.33 fold enrichment (6-mer frequency, TF over GST control)"
same,binding signal,[15],"1.24 fold enrichment (6-mer frequency, TF over GST control)"
same,binding signal,[16],"1.25 fold enrichment (6-mer frequency, TF over GST control)"
same,binding signal,[17],"1.31 fold enrichment (6-mer frequency, TF over GST control)"
same,binding signal,[18],"1.16 fold enrichment (6-mer frequency, TF over GST control)"
